The supplement of paper PMC6411743
± gives the standard deviation of the averaged measurements. Of roughly 6,200 targets only a part is listed; those with the largest changes were picked by preference.

Legend:
Test in all cases: NP40-soluble protein abundance relative to vehicle (solubility fold change) (ratio); higher = more soluble protein in presence of AMP-PNP
KIAA0319L = target: T1, KIAA0319L (UniProt Q8IZA0)
T1 sequence (whole entry): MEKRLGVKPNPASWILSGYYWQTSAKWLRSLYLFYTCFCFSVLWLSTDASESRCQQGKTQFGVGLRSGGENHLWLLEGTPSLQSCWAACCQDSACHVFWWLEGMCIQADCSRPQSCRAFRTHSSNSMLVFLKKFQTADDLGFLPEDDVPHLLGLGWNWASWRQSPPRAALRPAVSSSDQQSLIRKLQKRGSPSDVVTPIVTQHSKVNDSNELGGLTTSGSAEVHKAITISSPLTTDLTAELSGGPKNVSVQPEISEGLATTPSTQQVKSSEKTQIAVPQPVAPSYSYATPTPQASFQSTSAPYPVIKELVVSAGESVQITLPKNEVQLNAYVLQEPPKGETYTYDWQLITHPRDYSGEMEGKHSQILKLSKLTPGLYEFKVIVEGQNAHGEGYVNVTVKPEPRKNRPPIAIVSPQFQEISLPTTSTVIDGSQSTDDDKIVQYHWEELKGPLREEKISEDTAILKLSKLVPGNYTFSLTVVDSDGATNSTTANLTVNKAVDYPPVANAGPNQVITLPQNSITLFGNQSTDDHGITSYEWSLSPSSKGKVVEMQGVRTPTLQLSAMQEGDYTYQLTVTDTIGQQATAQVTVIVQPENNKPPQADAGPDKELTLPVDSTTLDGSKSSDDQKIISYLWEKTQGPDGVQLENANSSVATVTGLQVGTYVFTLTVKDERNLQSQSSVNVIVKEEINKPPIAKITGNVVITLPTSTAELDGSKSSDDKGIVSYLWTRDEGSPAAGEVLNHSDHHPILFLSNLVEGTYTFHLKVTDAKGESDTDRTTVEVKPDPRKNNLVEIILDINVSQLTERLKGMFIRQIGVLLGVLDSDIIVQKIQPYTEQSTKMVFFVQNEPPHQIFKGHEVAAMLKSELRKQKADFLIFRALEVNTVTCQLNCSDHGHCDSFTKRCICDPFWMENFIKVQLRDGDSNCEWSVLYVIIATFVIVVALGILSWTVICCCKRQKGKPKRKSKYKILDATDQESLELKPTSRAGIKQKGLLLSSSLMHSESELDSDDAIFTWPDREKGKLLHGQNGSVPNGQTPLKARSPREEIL
Method in brief: (§1)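 Values are fold changes against the detergent-processed vehicle, based on vsn-normalised intensities. Jurkat crude lysate was treated at eight concentrations from 0.1 to 10 mM (10 min at room temperature, then 3 min at 37 °C), solubilised with 0.8% NP40 and benzonase, ultracentrifuged and analysed by TMT-labelled LC-MS/MS over three independent experiments.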

NUFIP2 = target: T2, NUFIP2 (UniProt Q7Z417)
T2 sequence (whole entry): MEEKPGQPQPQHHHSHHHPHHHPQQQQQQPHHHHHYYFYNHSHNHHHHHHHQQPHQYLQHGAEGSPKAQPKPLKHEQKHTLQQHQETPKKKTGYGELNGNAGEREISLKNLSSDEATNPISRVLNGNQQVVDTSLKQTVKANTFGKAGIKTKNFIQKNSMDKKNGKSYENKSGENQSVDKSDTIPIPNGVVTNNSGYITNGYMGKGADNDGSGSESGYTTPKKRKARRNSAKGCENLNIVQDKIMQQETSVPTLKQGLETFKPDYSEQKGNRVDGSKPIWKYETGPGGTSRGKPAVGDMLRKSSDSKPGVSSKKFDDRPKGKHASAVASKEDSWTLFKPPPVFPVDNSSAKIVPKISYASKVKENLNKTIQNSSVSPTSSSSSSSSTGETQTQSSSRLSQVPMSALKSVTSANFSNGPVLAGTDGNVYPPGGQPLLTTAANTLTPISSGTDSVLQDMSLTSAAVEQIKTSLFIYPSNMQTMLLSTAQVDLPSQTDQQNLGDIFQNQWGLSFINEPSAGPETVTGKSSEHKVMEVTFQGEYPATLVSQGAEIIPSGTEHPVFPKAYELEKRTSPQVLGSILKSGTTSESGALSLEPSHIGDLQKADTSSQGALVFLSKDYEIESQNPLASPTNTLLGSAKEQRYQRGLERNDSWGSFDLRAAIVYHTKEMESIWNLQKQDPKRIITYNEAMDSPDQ
Method in brief: as §1

PINX1 = target: T3, PINX1 (UniProt Q96BK5)
T3 sequence (whole entry): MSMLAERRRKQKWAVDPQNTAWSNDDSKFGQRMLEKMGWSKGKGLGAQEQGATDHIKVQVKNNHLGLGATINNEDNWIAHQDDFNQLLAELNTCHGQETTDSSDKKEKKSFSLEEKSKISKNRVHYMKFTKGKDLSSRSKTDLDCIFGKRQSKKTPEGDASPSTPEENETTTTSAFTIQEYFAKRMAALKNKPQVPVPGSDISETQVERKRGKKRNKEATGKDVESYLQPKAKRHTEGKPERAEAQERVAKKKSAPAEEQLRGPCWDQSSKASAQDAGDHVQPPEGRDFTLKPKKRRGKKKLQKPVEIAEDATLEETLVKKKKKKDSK
Method in brief: as §1

TTF1 = target: T4, TTF1 (UniProt Q15361)
T4 sequence (whole entry): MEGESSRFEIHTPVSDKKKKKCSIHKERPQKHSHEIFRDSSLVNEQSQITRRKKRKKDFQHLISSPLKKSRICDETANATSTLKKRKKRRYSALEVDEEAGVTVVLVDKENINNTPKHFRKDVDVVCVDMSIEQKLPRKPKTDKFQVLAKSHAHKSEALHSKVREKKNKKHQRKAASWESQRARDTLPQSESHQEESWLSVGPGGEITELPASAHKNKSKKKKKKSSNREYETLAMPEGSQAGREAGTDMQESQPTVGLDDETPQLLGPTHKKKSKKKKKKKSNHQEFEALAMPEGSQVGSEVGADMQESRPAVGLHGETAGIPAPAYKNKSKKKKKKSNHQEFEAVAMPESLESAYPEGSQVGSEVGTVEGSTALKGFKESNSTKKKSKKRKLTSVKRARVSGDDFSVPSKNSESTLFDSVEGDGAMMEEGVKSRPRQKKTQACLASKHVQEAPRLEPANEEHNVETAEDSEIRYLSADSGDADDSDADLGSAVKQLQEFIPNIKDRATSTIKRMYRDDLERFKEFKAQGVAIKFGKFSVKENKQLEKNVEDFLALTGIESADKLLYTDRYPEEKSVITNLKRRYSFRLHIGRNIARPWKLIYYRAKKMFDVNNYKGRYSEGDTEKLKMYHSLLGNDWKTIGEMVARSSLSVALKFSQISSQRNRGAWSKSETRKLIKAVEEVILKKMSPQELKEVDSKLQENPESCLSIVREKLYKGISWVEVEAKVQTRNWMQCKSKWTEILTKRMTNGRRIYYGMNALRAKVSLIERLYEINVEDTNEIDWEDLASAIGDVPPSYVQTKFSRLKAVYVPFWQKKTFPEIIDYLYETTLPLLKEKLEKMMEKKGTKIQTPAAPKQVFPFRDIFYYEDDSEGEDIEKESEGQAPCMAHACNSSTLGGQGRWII
Method in brief: as §1

UniProt Q147X3|Q147X3-2 = target: T5, UniProt Q147X3|Q147X3-2
T5 sequence (whole entry): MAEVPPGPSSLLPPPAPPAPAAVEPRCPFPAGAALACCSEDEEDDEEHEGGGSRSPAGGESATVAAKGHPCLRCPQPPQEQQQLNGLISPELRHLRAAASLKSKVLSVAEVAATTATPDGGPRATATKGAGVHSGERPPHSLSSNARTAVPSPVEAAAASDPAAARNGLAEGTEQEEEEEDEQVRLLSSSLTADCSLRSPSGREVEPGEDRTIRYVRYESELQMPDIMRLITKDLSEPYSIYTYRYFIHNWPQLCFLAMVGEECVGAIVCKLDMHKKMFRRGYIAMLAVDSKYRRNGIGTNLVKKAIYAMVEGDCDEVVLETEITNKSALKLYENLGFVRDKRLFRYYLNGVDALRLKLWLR
Method in brief: as §1

SMILES: Nc1ncnc2c1ncn2[C@@H]1O[C@H](COP(=O)(O)OP(=O)(O)NP(=O)(O)O)[C@@H](O)[C@H]1O [adenylyl imidodiphosphate]
- NP40-soluble protein abundance (KIAA0319L; concentration: 1mM): 1.01 ± 0.014
- NP40-soluble protein abundance (KIAA0319L; concentration: 2mM): 1.03 ± 0.033
- NP40-soluble protein abundance (KIAA0319L; concentration: 4mM): 0.977 ± 0.025
- NP40-soluble protein abundance (KIAA0319L; concentration: 6mM): 0.969 ± 0.034
- NP40-soluble protein abundance (KIAA0319L; concentration: 8mM): 0.976 ± 0.017
- NP40-soluble protein abundance (KIAA0319L; concentration: 10mM): 0.9945 ± 0.0054
- NP40-soluble protein abundance (NUFIP2; concentration: 1mM): 1.11 ± 0.029
- NP40-soluble protein abundance (NUFIP2; concentration: 2mM): 1.22 ± 0.066
- NP40-soluble protein abundance (NUFIP2; concentration: 4mM): 1.24 ± 0.023
- NP40-soluble protein abundance (NUFIP2; concentration: 6mM): 1.26 ± 0.14
- NP40-soluble protein abundance (NUFIP2; concentration: 8mM): 1.27 ± 0.14
- NP40-soluble protein abundance (NUFIP2; concentration: 10mM): 1.37 ± 0.12
- NP40-soluble protein abundance (PINX1; concentration: 1mM): 1.15 ± 0.053
- NP40-soluble protein abundance (PINX1; concentration: 2mM): 1.27 ± 0.034
- NP40-soluble protein abundance (PINX1; concentration: 4mM): 1.36 ± 0.09
- NP40-soluble protein abundance (PINX1; concentration: 6mM): 1.51 ± 0.057
- NP40-soluble protein abundance (PINX1; concentration: 8mM): 1.59 ± 0.083
- NP40-soluble protein abundance (PINX1; concentration: 10mM): 1.8 ± 0.079
- NP40-soluble protein abundance (TTF1; concentration: 1mM): 0.967 ± 0.024
- NP40-soluble protein abundance (TTF1; concentration: 2mM): 0.963 ± 0.024
- NP40-soluble protein abundance (TTF1; concentration: 4mM): 0.957 ± 0.025
- NP40-soluble protein abundance (TTF1; concentration: 6mM): 0.96 ± 0.046
- NP40-soluble protein abundance (TTF1; concentration: 8mM): 0.912 ± 0.02
- NP40-soluble protein abundance (TTF1; concentration: 10mM): 0.949 ± 0.045
- NP40-soluble protein abundance (UniProt Q147X3|Q147X3-2; concentration: 1mM): 0.992 ± 0.016
- NP40-soluble protein abundance (UniProt Q147X3|Q147X3-2; concentration: 2mM): 0.971 ± 0.025
- NP40-soluble protein abundance (UniProt Q147X3|Q147X3-2; concentration: 4mM): 1.01 ± 0.059
- NP40-soluble protein abundance (UniProt Q147X3|Q147X3-2; concentration: 6mM): 1.03 ± 0.046
- NP40-soluble protein abundance (UniProt Q147X3|Q147X3-2; concentration: 8mM): 0.99 ± 0.023
- NP40-soluble protein abundance (UniProt Q147X3|Q147X3-2; concentration: 10mM): 1 ± 0.025
